Compound activity as filed in PubChem.
This is a sample that favours compounds with a hit; in the whole collection about 1.4% have one here.
rTrxR1 inhibitor – blocks rat thioredoxin reductase 1 | O89049 | recombinant rTrxR1, NADPH fluorescence consumption, selenite substrate | Potency, µM (series often up to 114 µM), for the others: top-dose activity change, negative = inhibition, actives largely listed as inhibitors | 390,000 tested, 1% active | AID 588453; further: potency means the concentration at half of the fitted maximal effect; on the % scale 0 is the no-effect control and ±100 the full control effect; nearly all actives have a fitted effect of over 65% in size
Target sequence (O89049 whole entry, looked up): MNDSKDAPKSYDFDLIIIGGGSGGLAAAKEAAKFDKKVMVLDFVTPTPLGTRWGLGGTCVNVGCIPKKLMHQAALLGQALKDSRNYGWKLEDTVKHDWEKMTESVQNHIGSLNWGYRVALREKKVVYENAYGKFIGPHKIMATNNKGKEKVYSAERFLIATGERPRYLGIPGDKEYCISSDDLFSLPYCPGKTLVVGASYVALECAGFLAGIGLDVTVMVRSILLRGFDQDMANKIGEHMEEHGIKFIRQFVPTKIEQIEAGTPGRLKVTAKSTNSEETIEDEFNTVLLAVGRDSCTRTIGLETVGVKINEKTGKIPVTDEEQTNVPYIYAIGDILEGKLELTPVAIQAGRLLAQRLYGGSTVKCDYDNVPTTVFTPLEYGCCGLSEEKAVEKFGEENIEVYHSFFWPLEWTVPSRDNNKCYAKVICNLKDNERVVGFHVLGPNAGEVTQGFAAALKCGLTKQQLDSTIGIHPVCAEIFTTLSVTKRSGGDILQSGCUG
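Rat TrxR1 (90 nM in the dispensed reagent) was pre-reduced with 400 uM NADPH for 5 min at room temperature, then incubated with compound for 15 min. After 400 uM selenite was added, NADPH fluorescence (Ex 340/Em 450 nm) was followed for 8 min.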
Pin1 inh – inhibitors of human Pin1; Q13526; Pin1 FP peptide displacement, HiFluor488, 10 min; Potency, µM (series often up to 115 µM), for the others: at the top dose activity, negative = inhibition, actives largely listed as inhibitors; 390,000 tested, 0.009% active; AID 504891; active means well fitted inhibition curve with a large enough effect in the polarisation, with a control signal flat, not every such curve was filed as active; inconclusive means small, poorly fitted or top-dose-only effect, or effect the other way, or a change in a side signal; inactive means no such curve, though single readings can be large or run the other way; the % refers to the polarisation; further: potency means the concentration at half of the fitted maximal effect; on the % scale 0 is the no-effect control and ±100 the full control effect
Target sequence (Q13526 whole entry, looked up): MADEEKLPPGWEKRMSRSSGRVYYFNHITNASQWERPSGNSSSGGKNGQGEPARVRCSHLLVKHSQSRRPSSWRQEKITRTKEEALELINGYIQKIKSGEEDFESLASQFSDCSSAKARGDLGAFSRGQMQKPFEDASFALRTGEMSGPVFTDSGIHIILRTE
pAkt inh – inhibitors of Akt phosphorylation. Neuro2A IGF-stimulated pAkt S473 HTRF, 20 min; active compounds read low. activity change, % for hits at 50 µM. 360,000 tested, 0.32% active. AID 651550; in the data active means activity change below about -80%; inconclusive means mostly about -51% to -80%; further: on the % scale 0 is the no-effect control and ±100 the full control effect
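Neuro2A cells (4,500/well, DMEM with 0.5% FBS) were treated with compound at a single 50 µM final concentration, stimulated with 6 nM IGF for 20 min at 37 °C, and lysed. Phospho-Akt Ser473 was read by HTRF as 665/615 ratio ×10^4.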
AT treatment – potential ataxia-telangiectasia treatment; F2112 A-T fibroblasts, KAP-1 phosphorylation AlphaLISA; neocarzinostatin DNA damage 30 min before lysis; Potency, µM (series often up to 57.5 µM), for inactives: at the top dose activation, actives largely listed as activators; 320,000 tested, 0.19% active; further: potency means the concentration at half of the fitted maximal effect; % of control where 0% means no effect; nearly all actives have a fitted effect of over 45% in size
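ATM-like activity read as KAP-1 phosphorylation via AlphaLISA donor/acceptor antibody pairs after lysis and 6 hr at 25C. Cells were ATM-null patient fibroblasts (F2112, hTERT), dosed 60 min, then exposed to the DSB inducer NCS for 30 min.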
N370S GC – inhibitors or activators of N370S glucocerebrosidase for Gaucher disease. P04062. N370S GC spleen homogenate, 4MU-glucoside fluorescence. 330,000 tested, 0.092% active. Potency, µM (top dose mostly 59.4 µM), for inactives: at the highest dose activity change, negative = inhibition, hits mostly inhibitors. AID 2101;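 further: potency means the concentration at half of the fitted maximal effect; 0% = full enzyme activity and -100% = no enzyme basal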
TrxR1 substrate – rat thioredoxin reductase 1 substrate activity; O89049; purified TrxR1 substrate turnover, NADPH consumption readout; 390,000 tested, 0.01% active; Potency, µM (doses to about 114 µM), without a hit: top-dose activity change, negative = substrate turnover; further: potency means the concentration at half of the fitted maximal effect; on the % scale 0 is the no-effect control and ±100 the full control effect; nearly all actives have a fitted effect of over 50% in size
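Rat TrxR1, dispensed at 90 nM, was prereduced with 400 uM NADPH (final) for 5 min at ~22 deg C, then incubated with compound 15 min before 400 uM selenite. A first-read NADPH fluorescence drop versus no-compound background flagged substrates.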
Starred values were filed as active, the others as inactive; i = inactive; ? = inconclusive; nt = not tested or not shown; [ ] = another dose, or the depositor's remark. Unless noted, the call rests on the fitted dose curve; in most records, active means well fitted curve in the direction sought with a large enough effect; inconclusive means small, poorly fitted or top-dose-only effect, or another doubt; inactive means no such curve, though single readings can be large; an effect the other way counts as inactive or inconclusive.

SMILES	rTrxR1 inhibitor	Pin1 inh	pAkt inh	AT treatment	N370S GC	TrxR1 substrate
O=[N+]([O-])c1ccc2c(c1)C=CC2	12.6µM*	nt	nt	nt	nt	1.7%
CCn1cc(Cl)c(C(=O)Nc2nc3ccccc3n2CCN2CCCCC2)n1	-4.8%	-5.4%	i	12.6µM*	-4.7%	-7.0%
O=C(/C=C/c1ccco1)Nc1nc(-c2ccccc2)cs1	-10.9%	-9.2%	i	-3.4%	-16.5%	-9.3%
COc1ccccc1-c1cc(C(F)(F)F)nc(S(C)(=O)=O)n1	35.5µM*	4.4%	i	nt	9.3%	4.9%
O=C(O)C#CC(=O)O	26.7%	nt	nt	nt	nt	7.9%
CCOc1ccc(NC(=O)Cn2c(CCC(=O)O)ccc2-c2ccc(Cl)cc2)cc1	4.0%	-9.5%	nt	nt	nt	7.3%
O=c1c(N2CCc3ccccc3C2)csc2ccc(Br)cc12	-11.0%[57.1 µM]	-2.9%	nt	nt	nt	-6.0%[57.1 µM]
COc1cc(NS(=O)(=O)c2ccc(NC(=S)NC(=O)c3ccco3)cc2)ncn1	-8.4%[57.1 µM]	-0.8%	i	0.7%	-3.7%	-2.1%[57.1 µM]
COc1ccc(CC(=O)n2[nH]c(=O)c3ccccc3c2=O)cc1OC	17.3%[11.4 µM]	-8.4%	i	-0.4%	4.8%	5.1%[11.4 µM]
Cc1nn(-c2cccc(Cl)c2)c2nc(-c3ccco3)cc(C(=O)O)c12	50.1µM*	?	i	6.1%	nt	50.6%
COCCCn1c(=O)c2sccc2n(Cc2cccc(C)c2)c1=O	14.4%	0.4%	i	1.58µM*	-11.7%	0.4%
Cc1cc(C)c2oc(-c3cccc(NC(=O)COc4ccc(Cl)cc4C)c3C)nc2c1	8.0%	nt	nt	nt	nt	4.0%
COc1ccc(CCNC(=O)COC(=O)c2cnc(C)cn2)cc1	5.3%	-4.9%	-109.5%*	3.2%	5.5%	-1.0%
CC(C)C1CC(CCN)(c2ccccc2)CCO1 (stereo not given)	0.4%	-2.5%	i	2.82µM*	?	-0.1%
COc1cccc(CN(C(=O)c2oc3cc(C)ccc3c2C)C2CCS(=O)(=O)C2)c1 (stereo not given)	7.5%	0.8%	nt	nt	nt	-7.5%
Cc1cccc(N2CCN(C(=O)CN3C(=O)COc4ccc(S(=O)(=O)N5CCCC5)cc43)CC2C)c1 (stereo not given)	-3.6%	-2.0%	nt	nt	nt	-6.8%
C[C@@H]1[C@H](C)CC[C@@]2(C(=O)O)CC[C@]3(C)C(=CC[C@H]4[C@@]5(C)CC[C@@H](O)C(C)(C)[C@@H]5CC[C@@]43C)[C@@H]12	nt	nt	nt	nt	18.3%[21.6 µM]	nt
COc1ccccc1-c1cc(C(F)(F)F)nc(N2CCCC2)n1	-2.2%	0.4%	i	4.2%	-13.8%	4.9%
Nc1c(C(=O)Nc2ccccc2F)sc2nc(Cc3ccccc3)cc(C(F)(F)F)c12	1.2%[57.1 µM]	?	-108.5%*	0.5%	15.5%	6.7%[57.1 µM]
O=C(CCBr)Nc1cccc2cccnc12	?	-13.7%	nt	nt	nt	8.4%
COc1ccc(OC)c(NC(=O)CSc2nnc(C3CCCCC3)n2-c2ccccc2)c1	-1.5%	-4.9%	-110.8%*	nt	13.8%	-6.3%
O=C(NCc1ccccc1)C1(CC2CC(c3ccccc3)=NO2)CCNCC1 (stereo not given)	22.4µM*	-0.8%	i	?	nt	4.3%
Cc1ccccc1C(=O)N(Cc1ccc(N(C)C)cc1)Cc1ccco1	5.8%	-6.4%	nt	nt	nt	-5.8%
CC(=O)Nc1ccc(S(=O)(=O)Nc2ccc([N+](=O)[O-])cc2)cc1	nt	nt	nt	nt	15.8µM*	nt
O=S(=O)(c1ccc(Cl)cc1)c1nc(-c2ccccc2)oc1N1CCN(c2ccccc2)CC1	29.2%	-2.5%	nt	nt	nt	15.4%
SMILES	rTrxR1 inhibitor	Pin1 inh	pAkt inh	AT treatment	N370S GC	TrxR1 substrate
CCCCOc1cccc(C(=O)Nc2cc3nn(-c4ccc(F)cc4)nc3cc2C)c1	36.5%[11.4 µM]	9.7%	nt	nt	nt	23.1%
c1ccc(-c2ccc(N3CCCC4(CCNCC4)C3)cc2)cc1	nt	nt	nt	nt	15.8µM*	nt
COc1ccc(Cn2ncc3c4sc(C)cc4n(C)c3c2=O)cc1F	nt	0.5%	nt	nt	nt	nt
Cc1ccc(-c2nc(CNC(=O)NC3CCCCC3)c(C)o2)cc1	11.9%[57.1 µM]	-0.2%	nt	nt	nt	0.2%[57.1 µM]
O=S(=O)(c1ccccc1)c1nc(-c2ccccc2)oc1N1CCCC1	-50.1%	-8.8%	i	0.0%	4.6%	5.3%[57.1 µM]
COc1ccc(C(NC(=O)COc2ccc(C#N)cc2)c2ccc(OC)cc2)cc1	9.3%	nt	nt	nt	nt	6.1%[0.0914 µM]
COCCNC(=O)c1c(N)n(-c2cccc(C)c2)c2nc3ccccc3nc12	12.3%	?	i	3.55µM*	?	332.6%
CC(C)COc1ccc(-c2csc(N3CCC(C(N)=O)CC3)n2)cc1	nt	-9.3%	nt	nt	nt	nt
CCN(c1ccccc1)S(=O)(=O)c1ccc(NC(=O)c2nc(S(C)(=O)=O)ncc2Cl)cc1	0.398µM*	16.2%	i	-3.6%	-2.5%	-3.0%
COC(=O)c1c(NC(=O)CCS(=O)(=O)c2ccccc2)sc2c1CCN(C)C2	?	8.6%	i	-6.5%	3.0%	-1.4%
CC1(C)CC(=O)C(C(C2=C(O)CC(C)(C)CC2=O)c2ccc(Br)s2)C(=O)C1 (stereo not given)	3.98µM*	-8.3%	i	-4.9%	11.2%	-15.8%
O=C(O)c1ccc(-n2ncc(Cl)c(Cl)c2=O)cc1	nt	nt	i	nt	nt	nt
CC1=NN(c2ccc(N)cc2)C(=O)C1	28.2µM*	?	i	-8.4%	9.0%	-10.5%
COc1ccc(C2Nc3ccccc3C(=O)N2Cc2ccccc2)cc1COc1ccccc1F (stereo not given)	33.2%	-0.8%	nt	nt	nt	39.9%
Cc1ccc(CN(C)C(=O)C2CCC(=O)N(CCc3ccccc3)C2)o1 (stereo not given)	39.8µM*	29.4%	i	-1.4%	3.7%	9.2%
CN(C(=O)NC(=O)C1=C(N2CCOCC2)/C(=C/c2ccccc2)CC1)S(C)(=O)=O	35.5µM*	-10.1%	i	4.2%	?	70.5%
COc1ccc(NC(=O)CSC2=Nc3ccccc3C3=NC(CCC(=O)NC4CCCCC4)C(=O)N23)cc1Cl (stereo not given)	3.7%	1.3%	nt	nt	nt	-3.5%
Cc1cccc(C)c1NC(=O)c1nc(S(=O)(=O)Cc2ccccc2)ncc1Cl	15.8µM*	0.9%	i	-8.9%	-18.4%	1.6%
CC(C)(C)c1ccc(-c2nc(S(=O)(=O)c3ccccc3)c(N3CCOCC3)o2)cc1	18.7%	?	nt	nt	nt	-1.1%
CCCN1CCc2c(sc(NC(=O)CCS(=O)(=O)c3ccccc3)c2C(=O)OC)C1	50.1µM*	27.5%	i	-19.4%	1.4%	0.1%
CCCOc1ccc(NC(=O)CC2C(=O)N(c3ccc(C)cc3)C(=O)N2Cc2cccc(OC)c2)cc1 (stereo not given)	45.0%	-3.1%	nt	nt	nt	5.0%
COCCCNC(=O)c1c(-c2ccccc2)noc1C	4.2%[11.4 µM]	-1.4%	nt	3.8%	29.7%	-3.8%
Cc1nc(SCC(=O)Nc2ccc(F)cc2)c2oc3ccccc3c2n1	-0.6%	-3.3%	-90.0%*	10.2%	-3.8%	-3.2%
